Test systems include SK-MEL-2 melanoma; EKVX NSCLC; SN12C renal; UO-31 renal; TK-10 renal; ACHN renal; CAKI-1 renal; A498 renal; CCRF-CEM leukemia; MOLT-4 leukemia; SR leukemia; RPMI-8226 leukemia; OVCAR-8 ovarian; OVCAR-5 ovarian; SK-OV-3 ovarian; IGROV1 ovarian; OVCAR-3 ovarian; HS 578T breast; NCI/ADR-RES ovarian.
Holding throughout (experiment): NCI-60 one-dose screen, 48 h (100 = growth as untreated, 0 = no growth, -100 = all killed)
Holding throughout (settings): 10 µM unless noted

Molecules are shown by their SMILES. Compounds without any hit were thinned out: in the full panel of roughly 83,000, 20% have a hit.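 Compound tested at a single concentration for 48 hours in 96-well plates; a percent growth value below 10 was scored as active.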 Unmarked numbers belong to inactive results. Calls of active or inactive are those of the source.

In the case of `CC(C)c1ccc(/C=N/N=C(N)N)cc1`, the growth is 102% in the experiment on SK-MEL-2 melanoma; 87.1% in the experiment with EKVX NSCLC; 93.8% in the experiment on SN12C renal; 73.2% with UO-31 renal; 95.1% in the experiment with TK-10 renal; 83.2% with ACHN renal. Further, the growth is 50.9% in the experiment with CAKI-1 renal; 106% in the experiment on A498 renal; 35.7% with CCRF-CEM leukemia; 45.7% with MOLT-4 leukemia; 21.6% with SR leukemia; 17.1% in the experiment with RPMI-8226 leukemia. The growth was 89.8% in the experiment on OVCAR-8 ovarian; 89.5% in the experiment with OVCAR-5 ovarian; 85.5% in the experiment on SK-OV-3 ovarian; 89.5% with IGROV1 ovarian; 72.6% in the experiment on OVCAR-3 ovarian; 97.8% with HS 578T breast. Besides, in the experiment with NCI/ADR-RES ovarian, the growth was 79.4%.
For `O=C1COCCN1c1ccc(NCc2cn(Cc3ccc(F)cc3)c3ccccc23)cc1`, the growth is 56.7% in the experiment with SK-MEL-2 melanoma; 91% in the experiment with EKVX NSCLC; 64.3% with SN12C renal; 40.6% in the experiment on UO-31 renal; -32.3% (active) in the experiment with TK-10 renal; 61.6% in the experiment with ACHN renal. Further, the growth with CAKI-1 renal was -37.8% (active); with A498 renal, -91.7% (active); in the experiment on CCRF-CEM leukemia it was 92.9%; with MOLT-4 leukemia it was 102%; in the experiment with SR leukemia, 94.4%; with RPMI-8226 leukemia, 41.7%. In addition, the growth in the experiment on OVCAR-8 ovarian was 70.5%; in the experiment on OVCAR-5 ovarian, -40.3% (active); in the experiment on SK-OV-3 ovarian, 20.3%; in the experiment with IGROV1 ovarian, -18.9% (active); in the experiment with OVCAR-3 ovarian, 3.96% (active); in the experiment with HS 578T breast, 72%.
Turning to `NC(=O)c1cccc(-c2ccc(S(=O)(=O)Nc3ccc4c(c3)N(C(=O)C3CC3)CCC4)cc2)c1`, the growth in the experiment with SK-MEL-2 melanoma is 7.54% (active); in the experiment on EKVX NSCLC it was 67.1%; in the experiment on SN12C renal, 52.1%; in the experiment on UO-31 renal it was 82.2%; in the experiment with TK-10 renal, 77.8%; with ACHN renal, 79.2%. Besides, the growth in the experiment with CAKI-1 renal was 72.4%; in the experiment on A498 renal it was 5.86% (active); with CCRF-CEM leukemia, 33.5%; in the experiment on MOLT-4 leukemia it was 57.8%; with SR leukemia, 50.5%; in the experiment with RPMI-8226 leukemia, 43.7%. In addition, the growth in the experiment on OVCAR-8 ovarian is 57%; in the experiment on OVCAR-5 ovarian, 64.8%; with SK-OV-3 ovarian, 38.2%; in the experiment with IGROV1 ovarian, 37.1%; in the experiment with OVCAR-3 ovarian, 15.8%; in the experiment with HS 578T breast, 17.9%. Moreover, in the experiment on NCI/ADR-RES ovarian, the growth is 104%.
Regarding `CCOc1cc(/C=N\NC(=O)N/N=C/c2ccc(O)c(OCC)c2)ccc1O`, the growth is 49.8% in the experiment on SK-MEL-2 melanoma; 60.6% with EKVX NSCLC; 51.3% in the experiment on SN12C renal; 59.1% with UO-31 renal; 34.3% in the experiment with TK-10 renal; 45.6% in the experiment with ACHN renal. The growth is 37.9% with CAKI-1 renal; 72.6% with A498 renal; 16.5% with CCRF-CEM leukemia; 31.1% with MOLT-4 leukemia; 12.2% with SR leukemia; 32.8% in the experiment with RPMI-8226 leukemia. For the same molecule, the growth in the experiment with OVCAR-8 ovarian is 52%; in the experiment on OVCAR-5 ovarian, 66.8%; with SK-OV-3 ovarian it was 16.2%; in the experiment with IGROV1 ovarian it was 59.4%; with OVCAR-3 ovarian, -34.7% (active); in the experiment on HS 578T breast it was -2.98% (active). For the same molecule, the growth in the experiment on NCI/ADR-RES ovarian is 51.6%.
Regarding `CSc1cccc([N+](=O)[O-])c1`, the growth in the experiment with SK-MEL-2 melanoma was 106%; with EKVX NSCLC it was 103%; in the experiment on SN12C renal, 86.2%; in the experiment on UO-31 renal it was 95.7%; in the experiment with TK-10 renal, 108%; in the experiment with ACHN renal it was 102%. In addition, the growth in the experiment with CAKI-1 renal was 101%; in the experiment with A498 renal, 121%; with CCRF-CEM leukemia, 90.3%; with MOLT-4 leukemia, 107%; in the experiment with SR leukemia, 107%; in the experiment on RPMI-8226 leukemia, 96.8%. For the same molecule, the growth was 107% with OVCAR-8 ovarian; 101% with OVCAR-5 ovarian; 97.8% in the experiment on SK-OV-3 ovarian; 101% in the experiment with IGROV1 ovarian; 110% in the experiment with OVCAR-3 ovarian; 107% with HS 578T breast. Also, the growth with NCI/ADR-RES ovarian is 109%.
`CC1(C)CC[C@]23CC[C@]4(C)[C@H](CC[C@@H]5[C@@]6(C)C/C(=C/c7cccnc7)C(=O)C(C)(C)[C@@H]6CC[C@]54C)[C@H]2[C@H]1OC3=O`: the growth in the experiment with SK-MEL-2 melanoma is 27.6% [100 µM]; in the experiment on EKVX NSCLC it was 74.7% [100 µM]; with SN12C renal, 41.5% [100 µM]; in the experiment with UO-31 renal it was 34.8% [100 µM]; in the experiment with TK-10 renal it was 55% [100 µM]; in the experiment with ACHN renal, 36.9% [100 µM]. Further, the growth is 40.6% [100 µM] with CAKI-1 renal; 31.5% [100 µM] with A498 renal; 19.3% [100 µM] in the experiment on CCRF-CEM leukemia; 19.4% [100 µM] in the experiment on MOLT-4 leukemia; 42.4% [100 µM] in the experiment on SR leukemia; 11.3% [100 µM] in the experiment with RPMI-8226 leukemia. Also, the growth in the experiment on OVCAR-8 ovarian is 42.4% [100 µM]; in the experiment with OVCAR-5 ovarian, 79.7% [100 µM]; in the experiment on SK-OV-3 ovarian, 64.6% [100 µM]; with IGROV1 ovarian, 66.8% [100 µM]; in the experiment on OVCAR-3 ovarian it was 49.3% [100 µM]; in the experiment on HS 578T breast, 54.6% [100 µM]. Moreover, in the experiment with NCI/ADR-RES ovarian, the growth was 50.1% [100 µM].
In the case of `C[C@H]1[C@H](C)CC[C@]2(COC(=O)CCC(=O)O)CC[C@]3(C)C(=CC[C@@H]4[C@@]5(C)CCCNC(C)(C)[C@@H]5CC[C@]43C)[C@H]12`, the growth is 55.6% [100 µM] in the experiment with SK-MEL-2 melanoma; 71.5% [100 µM] with EKVX NSCLC; 65% [100 µM] with SN12C renal; 65.4% [100 µM] in the experiment on UO-31 renal; 81.3% [100 µM] in the experiment with TK-10 renal; 60.2% [100 µM] in the experiment with ACHN renal. Further, the growth in the experiment with CAKI-1 renal is 54.1% [100 µM]; in the experiment with A498 renal, 70.3% [100 µM]; in the experiment with CCRF-CEM leukemia, 73.5% [100 µM]; in the experiment on MOLT-4 leukemia, 46% [100 µM]; in the experiment with SR leukemia, 80.4% [100 µM]; in the experiment on RPMI-8226 leukemia it was 59.7% [100 µM]. Also, the growth is 69.8% [100 µM] in the experiment on OVCAR-8 ovarian; 88.5% [100 µM] in the experiment with OVCAR-5 ovarian; 65.2% [100 µM] with SK-OV-3 ovarian; 54.9% [100 µM] in the experiment on IGROV1 ovarian; 75.4% [100 µM] in the experiment on OVCAR-3 ovarian; 41.8% [100 µM] in the experiment on HS 578T breast. For the same molecule, the growth in the experiment on NCI/ADR-RES ovarian was 71.8% [100 µM].
